Binding signal data for one sequence are collected here from PMC7862700, “An all-to-all approach to the identification of sequence-specific readers for epigenetic DNA modifications on cytosine”.

Holding throughout (assay): DAPPL (digital affinity profiling via proximity ligation, sequencing); 10 mM Tris-HCl pH 7.5, 50 mM NaCl, 1 mM DTT, 4% glycerol, room temperature, 30 min; GST-TFs on glutathione beads, 16-mer random dsDNA library, 0.1% formaldehyde crosslink after washing; high values mean tight binding
The target of assay [1] is T1, FEV (Homo sapiens, UniProt Q99581 1-238).
T1 sequence: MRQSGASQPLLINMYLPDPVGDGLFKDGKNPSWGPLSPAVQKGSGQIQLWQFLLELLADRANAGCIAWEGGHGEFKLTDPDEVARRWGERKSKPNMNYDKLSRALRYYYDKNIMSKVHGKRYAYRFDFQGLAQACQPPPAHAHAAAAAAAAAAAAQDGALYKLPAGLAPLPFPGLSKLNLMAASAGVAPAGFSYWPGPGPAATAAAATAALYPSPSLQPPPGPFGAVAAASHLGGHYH
Conditions: protein: recombinant; tags: N-terminal GST; dsDNA, one strand shown. A digest of the protocol:
(§1)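 A tag-only sample was pooled with DNA-barcoded human transcription factors that had been expressed in yeast as GST fusions and captured on glutathione beads. The pools were incubated for 30 min at room temperature with 200 nmole of a random double-stranded 16-mer DNA library in Tris/NaCl/DTT/glycerol buffer, then washed, crosslinked with 0.1% formaldehyde, proximity-ligated (BsaI/T4 ligase, 1 h, 37 °C), PCR-amplified and sequenced on an Illumina NextSeq500. Binding signal is each hexamer's read frequency for a factor divided by its frequency for the tag-only sample.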

Assay [2] deals with ETV5 (Homo sapiens, UniProt P41161 1-510). Particulars: protein: recombinant; tags: N-terminal GST; dsDNA, one strand shown. A digest of the protocol: as §1
ETV5, sequence (P41161 whole entry): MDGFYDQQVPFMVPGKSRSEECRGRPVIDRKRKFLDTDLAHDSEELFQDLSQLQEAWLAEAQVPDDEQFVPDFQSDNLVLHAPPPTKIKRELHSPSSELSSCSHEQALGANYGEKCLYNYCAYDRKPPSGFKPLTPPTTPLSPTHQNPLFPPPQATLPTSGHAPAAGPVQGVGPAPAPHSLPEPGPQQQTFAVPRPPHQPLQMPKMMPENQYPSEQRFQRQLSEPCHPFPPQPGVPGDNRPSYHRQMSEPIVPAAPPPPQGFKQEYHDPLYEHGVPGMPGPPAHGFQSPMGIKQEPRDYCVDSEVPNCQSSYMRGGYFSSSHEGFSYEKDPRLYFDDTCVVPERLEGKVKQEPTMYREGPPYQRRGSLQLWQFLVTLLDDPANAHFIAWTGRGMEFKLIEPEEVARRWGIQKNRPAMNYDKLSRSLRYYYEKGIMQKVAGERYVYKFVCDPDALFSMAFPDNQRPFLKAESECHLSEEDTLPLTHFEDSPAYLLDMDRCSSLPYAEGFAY
Assay [3] concerns the target HSF1 (Homo sapiens, UniProt Q00613 1-529). Conditions: protein: recombinant; tags: N-terminal GST; chain copies: 3; dsDNA, one strand shown. The essentials: as §1
For assay [4], the target named is T2, SPIC (Homo sapiens, UniProt Q8N5J4 1-248).
T2 sequence: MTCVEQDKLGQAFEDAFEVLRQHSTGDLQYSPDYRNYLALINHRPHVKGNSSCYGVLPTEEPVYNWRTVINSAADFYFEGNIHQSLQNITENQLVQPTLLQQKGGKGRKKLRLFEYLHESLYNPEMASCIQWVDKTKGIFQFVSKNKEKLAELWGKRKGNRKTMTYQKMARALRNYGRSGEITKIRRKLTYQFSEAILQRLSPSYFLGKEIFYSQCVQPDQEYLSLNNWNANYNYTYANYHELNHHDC
Particulars: protein: recombinant; tags: N-terminal GST; dsDNA, one strand shown. A digest of the protocol:
as §1

Assay [5] deals with ELF4 (Homo sapiens, UniProt Q99607 1-663). Conditions: protein: recombinant; tags: N-terminal GST; dsDNA, one strand shown. A digest of the protocol:
as §1

Assay [6] addresses T3, ELK4 (Homo sapiens, UniProt P28324-2 1-405).
T3 sequence: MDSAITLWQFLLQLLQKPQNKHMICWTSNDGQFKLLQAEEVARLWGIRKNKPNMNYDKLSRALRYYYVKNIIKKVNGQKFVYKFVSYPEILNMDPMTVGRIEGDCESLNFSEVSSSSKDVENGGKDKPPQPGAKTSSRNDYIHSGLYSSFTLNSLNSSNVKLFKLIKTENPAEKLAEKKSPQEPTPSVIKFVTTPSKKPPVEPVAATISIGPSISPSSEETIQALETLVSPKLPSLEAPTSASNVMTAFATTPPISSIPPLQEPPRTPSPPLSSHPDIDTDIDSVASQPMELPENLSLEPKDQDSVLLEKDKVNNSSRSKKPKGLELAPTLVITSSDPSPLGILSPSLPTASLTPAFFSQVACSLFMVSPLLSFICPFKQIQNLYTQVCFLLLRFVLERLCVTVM
Particulars: protein: recombinant; tags: N-terminal GST; dsDNA, one strand shown. A digest of the protocol:
as §1

In assay [7] the target is T4, ETV2 (Homo sapiens, UniProt O00321 1-342).
T4 sequence: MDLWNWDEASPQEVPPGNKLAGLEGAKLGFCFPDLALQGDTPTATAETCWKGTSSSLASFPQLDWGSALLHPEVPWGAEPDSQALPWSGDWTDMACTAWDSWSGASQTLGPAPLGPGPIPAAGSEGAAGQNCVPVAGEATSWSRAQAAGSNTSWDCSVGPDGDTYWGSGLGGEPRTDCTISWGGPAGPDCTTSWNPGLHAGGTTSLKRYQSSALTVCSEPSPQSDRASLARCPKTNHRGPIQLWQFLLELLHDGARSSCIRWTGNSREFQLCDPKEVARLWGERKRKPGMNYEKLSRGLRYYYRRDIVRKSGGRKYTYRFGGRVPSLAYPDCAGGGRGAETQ
Conditions: protein: recombinant; tags: N-terminal GST; dsDNA, one strand shown. A digest of the protocol: as §1

Assay [8] addresses T5, ELF3 (Homo sapiens, UniProt P78545 1-371).
T5 sequence: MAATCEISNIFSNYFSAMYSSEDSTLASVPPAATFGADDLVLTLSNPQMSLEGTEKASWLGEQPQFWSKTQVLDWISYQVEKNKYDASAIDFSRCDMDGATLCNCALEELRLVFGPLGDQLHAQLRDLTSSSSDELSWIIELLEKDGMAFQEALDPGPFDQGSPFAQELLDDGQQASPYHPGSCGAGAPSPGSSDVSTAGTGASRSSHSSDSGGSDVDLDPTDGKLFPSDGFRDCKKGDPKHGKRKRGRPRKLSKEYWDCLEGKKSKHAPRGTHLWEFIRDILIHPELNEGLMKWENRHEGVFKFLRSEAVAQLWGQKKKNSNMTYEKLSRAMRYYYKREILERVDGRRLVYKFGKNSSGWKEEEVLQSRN
Particulars: protein: recombinant; tags: N-terminal GST; dsDNA, one strand shown. The essentials:
as §1

In assay [9] the target is CRX (Homo sapiens, UniProt O43186 1-299). Conditions: protein: recombinant; tags: N-terminal GST; dsDNA, one strand shown. A digest of the protocol: as §1
CRX, sequence (O43186 whole entry): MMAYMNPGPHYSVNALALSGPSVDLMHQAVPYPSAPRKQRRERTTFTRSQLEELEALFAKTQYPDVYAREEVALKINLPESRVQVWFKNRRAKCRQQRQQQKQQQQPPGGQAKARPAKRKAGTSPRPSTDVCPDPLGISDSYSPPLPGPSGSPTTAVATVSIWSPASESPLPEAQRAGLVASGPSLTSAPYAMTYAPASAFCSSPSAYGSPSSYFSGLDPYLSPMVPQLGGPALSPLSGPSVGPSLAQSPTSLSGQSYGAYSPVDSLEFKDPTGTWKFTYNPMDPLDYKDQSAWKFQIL
Assay [10] deals with ETV1 (Homo sapiens, UniProt P50549 1-477). Conditions: protein: recombinant; tags: N-terminal GST; dsDNA, one strand shown. A digest of the protocol: as §1
ETV1, sequence (P50549 whole entry): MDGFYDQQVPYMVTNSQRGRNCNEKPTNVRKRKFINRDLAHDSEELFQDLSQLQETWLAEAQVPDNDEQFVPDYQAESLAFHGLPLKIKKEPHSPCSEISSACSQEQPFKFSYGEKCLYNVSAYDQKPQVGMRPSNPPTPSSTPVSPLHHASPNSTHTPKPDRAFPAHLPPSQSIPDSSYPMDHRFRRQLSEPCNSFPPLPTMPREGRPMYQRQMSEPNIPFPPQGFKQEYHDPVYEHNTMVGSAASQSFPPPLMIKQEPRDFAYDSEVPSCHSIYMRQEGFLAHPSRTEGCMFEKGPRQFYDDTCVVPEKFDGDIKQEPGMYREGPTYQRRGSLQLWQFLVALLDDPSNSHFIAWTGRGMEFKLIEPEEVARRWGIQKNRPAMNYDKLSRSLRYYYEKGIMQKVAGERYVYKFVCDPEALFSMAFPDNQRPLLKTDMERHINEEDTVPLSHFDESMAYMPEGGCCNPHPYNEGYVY
The target of assay [11] is T6, ERF (Homo sapiens, UniProt P50548 1-548).
T6 sequence: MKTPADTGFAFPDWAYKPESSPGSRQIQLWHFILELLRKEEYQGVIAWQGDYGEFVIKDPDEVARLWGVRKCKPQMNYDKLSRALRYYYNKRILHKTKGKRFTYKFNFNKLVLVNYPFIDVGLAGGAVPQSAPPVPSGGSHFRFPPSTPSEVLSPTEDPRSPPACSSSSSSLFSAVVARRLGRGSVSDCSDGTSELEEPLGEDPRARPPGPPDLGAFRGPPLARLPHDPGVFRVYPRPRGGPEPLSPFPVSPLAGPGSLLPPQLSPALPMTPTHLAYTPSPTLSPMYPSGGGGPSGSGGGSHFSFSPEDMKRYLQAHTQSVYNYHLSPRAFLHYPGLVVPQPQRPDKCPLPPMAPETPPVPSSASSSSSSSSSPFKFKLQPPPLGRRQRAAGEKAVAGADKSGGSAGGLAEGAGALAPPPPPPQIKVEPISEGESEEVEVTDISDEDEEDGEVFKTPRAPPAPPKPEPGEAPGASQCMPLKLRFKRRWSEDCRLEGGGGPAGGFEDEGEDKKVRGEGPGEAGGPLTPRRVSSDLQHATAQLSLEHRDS
Conditions: protein: recombinant; tags: N-terminal GST; dsDNA, one strand shown. The essentials:
as §1

Assay [12] concerns the target T7, ETV3L (Homo sapiens, UniProt Q6ZN32 1-361).
T7 sequence: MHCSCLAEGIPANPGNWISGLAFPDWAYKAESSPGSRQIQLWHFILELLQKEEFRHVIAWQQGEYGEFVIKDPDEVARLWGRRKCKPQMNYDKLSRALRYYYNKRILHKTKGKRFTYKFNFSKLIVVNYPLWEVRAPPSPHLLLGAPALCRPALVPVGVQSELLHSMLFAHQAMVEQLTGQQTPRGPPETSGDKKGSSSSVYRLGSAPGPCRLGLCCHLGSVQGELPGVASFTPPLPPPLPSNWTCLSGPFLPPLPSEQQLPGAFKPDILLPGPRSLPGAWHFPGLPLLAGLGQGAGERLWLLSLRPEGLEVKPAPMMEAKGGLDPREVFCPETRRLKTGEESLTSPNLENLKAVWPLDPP
Particulars: protein: recombinant; tags: N-terminal GST; dsDNA, one strand shown. The essentials:
as §1

Assay [13] concerns the target T8, ETS2 (Homo sapiens, UniProt P15036 1-469).
T8 sequence: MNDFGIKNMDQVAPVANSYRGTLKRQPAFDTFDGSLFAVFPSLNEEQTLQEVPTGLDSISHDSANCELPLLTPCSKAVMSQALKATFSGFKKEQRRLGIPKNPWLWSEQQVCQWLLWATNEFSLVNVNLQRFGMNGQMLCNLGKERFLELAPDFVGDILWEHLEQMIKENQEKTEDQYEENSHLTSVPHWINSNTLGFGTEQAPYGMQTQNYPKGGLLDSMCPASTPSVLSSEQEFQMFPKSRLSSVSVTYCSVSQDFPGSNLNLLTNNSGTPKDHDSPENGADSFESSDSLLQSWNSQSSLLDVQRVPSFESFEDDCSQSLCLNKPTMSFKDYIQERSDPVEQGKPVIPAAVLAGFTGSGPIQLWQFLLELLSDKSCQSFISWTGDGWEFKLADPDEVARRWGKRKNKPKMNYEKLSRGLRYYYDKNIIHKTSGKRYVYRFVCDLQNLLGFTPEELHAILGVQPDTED
Particulars: protein: recombinant; tags: N-terminal GST; dsDNA, one strand shown. The essentials: as §1

Assay [14] deals with T9, SPDEF (Homo sapiens, UniProt O95238 1-335).
T9 sequence: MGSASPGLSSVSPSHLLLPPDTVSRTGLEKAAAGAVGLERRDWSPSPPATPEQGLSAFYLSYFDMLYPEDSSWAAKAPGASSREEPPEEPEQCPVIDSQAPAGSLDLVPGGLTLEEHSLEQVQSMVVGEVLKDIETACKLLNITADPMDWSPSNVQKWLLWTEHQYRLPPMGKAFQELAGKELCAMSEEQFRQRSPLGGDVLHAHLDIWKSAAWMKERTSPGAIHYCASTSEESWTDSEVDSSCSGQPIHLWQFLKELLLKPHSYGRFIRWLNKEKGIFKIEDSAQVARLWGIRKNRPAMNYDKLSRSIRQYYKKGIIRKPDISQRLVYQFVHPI
Particulars: protein: recombinant; tags: N-terminal GST; dsDNA, one strand shown. The essentials: as §1

Assay [15] has as its target T10, ETV7 (Homo sapiens, UniProt Q9Y603 1-341).
T10 sequence: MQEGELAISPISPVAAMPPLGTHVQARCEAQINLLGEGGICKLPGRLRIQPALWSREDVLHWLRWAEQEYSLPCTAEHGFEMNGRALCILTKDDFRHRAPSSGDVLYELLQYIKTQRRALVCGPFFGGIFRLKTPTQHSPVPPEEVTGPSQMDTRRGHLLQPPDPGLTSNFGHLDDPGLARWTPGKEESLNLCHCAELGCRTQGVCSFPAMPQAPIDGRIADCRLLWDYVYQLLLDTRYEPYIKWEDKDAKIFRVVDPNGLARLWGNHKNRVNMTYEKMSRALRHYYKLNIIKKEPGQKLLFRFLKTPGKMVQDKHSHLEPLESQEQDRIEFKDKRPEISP
Particulars: protein: recombinant; tags: N-terminal GST; dsDNA, one strand shown. A digest of the protocol:
as §1

Assay [16] deals with T11, ELF5 (Homo sapiens, UniProt Q9UKW6-2 1-255).
T11 sequence: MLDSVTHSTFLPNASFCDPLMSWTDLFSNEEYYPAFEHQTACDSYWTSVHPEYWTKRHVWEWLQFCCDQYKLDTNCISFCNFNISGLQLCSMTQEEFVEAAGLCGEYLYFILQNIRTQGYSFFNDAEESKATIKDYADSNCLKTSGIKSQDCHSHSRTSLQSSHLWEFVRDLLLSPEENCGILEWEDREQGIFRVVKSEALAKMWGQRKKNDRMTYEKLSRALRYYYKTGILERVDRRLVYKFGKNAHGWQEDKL
Particulars: protein: recombinant; tags: N-terminal GST; dsDNA, one strand shown. A digest of the protocol: as §1

Assay [17] concerns the target T12, ETV3 (Homo sapiens, UniProt P41162-2 1-143).
T12 sequence: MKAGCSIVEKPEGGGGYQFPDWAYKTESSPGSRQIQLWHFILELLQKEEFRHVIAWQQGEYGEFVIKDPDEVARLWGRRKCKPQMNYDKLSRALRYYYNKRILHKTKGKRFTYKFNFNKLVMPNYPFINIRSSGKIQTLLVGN
Particulars: protein: recombinant; tags: N-terminal GST; dsDNA, one strand shown. The essentials: as §1

Assay [18] concerns the target ETV6 (Homo sapiens, UniProt P41212 1-452). Particulars: protein: recombinant; tags: N-terminal GST; dsDNA, one strand shown. A digest of the protocol: as §1

HSF1, sequence (Q00613 whole entry): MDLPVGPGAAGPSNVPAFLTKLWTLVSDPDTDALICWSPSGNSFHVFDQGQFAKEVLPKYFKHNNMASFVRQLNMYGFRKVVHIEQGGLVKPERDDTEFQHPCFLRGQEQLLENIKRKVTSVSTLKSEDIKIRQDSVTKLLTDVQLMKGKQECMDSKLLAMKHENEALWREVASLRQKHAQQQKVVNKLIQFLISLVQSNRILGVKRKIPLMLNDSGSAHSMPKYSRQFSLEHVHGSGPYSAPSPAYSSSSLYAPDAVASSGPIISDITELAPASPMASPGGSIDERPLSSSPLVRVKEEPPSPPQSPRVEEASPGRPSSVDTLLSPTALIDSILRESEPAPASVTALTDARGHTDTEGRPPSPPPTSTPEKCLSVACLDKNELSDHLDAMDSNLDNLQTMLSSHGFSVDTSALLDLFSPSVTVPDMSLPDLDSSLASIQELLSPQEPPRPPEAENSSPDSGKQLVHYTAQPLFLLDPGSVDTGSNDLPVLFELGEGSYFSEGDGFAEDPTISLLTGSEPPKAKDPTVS
ELF4, sequence (Q99607 whole entry): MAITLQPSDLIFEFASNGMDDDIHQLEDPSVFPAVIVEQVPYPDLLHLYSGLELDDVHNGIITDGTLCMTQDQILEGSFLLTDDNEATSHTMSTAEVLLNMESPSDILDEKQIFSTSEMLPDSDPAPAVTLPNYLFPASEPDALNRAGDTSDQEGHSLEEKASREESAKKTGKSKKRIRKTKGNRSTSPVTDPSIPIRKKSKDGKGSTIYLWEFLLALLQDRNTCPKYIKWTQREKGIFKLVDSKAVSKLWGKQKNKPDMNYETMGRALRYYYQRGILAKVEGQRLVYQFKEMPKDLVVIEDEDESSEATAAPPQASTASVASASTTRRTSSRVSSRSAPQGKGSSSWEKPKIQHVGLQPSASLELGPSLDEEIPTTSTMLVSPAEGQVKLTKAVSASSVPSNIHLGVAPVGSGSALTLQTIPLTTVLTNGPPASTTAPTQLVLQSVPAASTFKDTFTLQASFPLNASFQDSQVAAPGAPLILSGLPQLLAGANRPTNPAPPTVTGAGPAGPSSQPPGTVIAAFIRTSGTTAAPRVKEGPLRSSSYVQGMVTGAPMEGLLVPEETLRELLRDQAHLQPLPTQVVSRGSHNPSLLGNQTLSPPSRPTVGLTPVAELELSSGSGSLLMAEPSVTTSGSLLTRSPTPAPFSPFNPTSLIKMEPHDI
ETV6, sequence (P41212 whole entry): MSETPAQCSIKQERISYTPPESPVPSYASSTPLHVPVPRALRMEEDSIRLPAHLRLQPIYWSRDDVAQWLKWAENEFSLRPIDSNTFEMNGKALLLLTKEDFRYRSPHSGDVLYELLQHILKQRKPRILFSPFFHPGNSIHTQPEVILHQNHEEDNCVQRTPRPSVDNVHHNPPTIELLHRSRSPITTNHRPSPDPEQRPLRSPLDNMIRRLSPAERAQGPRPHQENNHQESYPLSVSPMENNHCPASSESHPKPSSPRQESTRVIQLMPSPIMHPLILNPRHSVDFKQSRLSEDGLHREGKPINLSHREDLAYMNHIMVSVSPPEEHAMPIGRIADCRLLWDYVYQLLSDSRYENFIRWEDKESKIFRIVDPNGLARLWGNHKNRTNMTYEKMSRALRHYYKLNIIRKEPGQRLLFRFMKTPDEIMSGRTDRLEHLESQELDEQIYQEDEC

As to TCATTT, the binding signal in assay [1] is 1.38 fold enrichment (6-mer frequency, TF over GST control); in assay [2] it was 1.4 fold enrichment (6-mer frequency, TF over GST control); in assay [3], 1.14 fold enrichment (6-mer frequency, TF over GST control); in [4], 1.41 fold enrichment (6-mer frequency, TF over GST control); in assay [5], 1.34 fold enrichment (6-mer frequency, TF over GST control); in assay [6] it was 1.37 fold enrichment (6-mer frequency, TF over GST control). For the same sequence, the binding signal was 1.5 fold enrichment (6-mer frequency, TF over GST control) in assay [7]; 1.24 fold enrichment (6-mer frequency, TF over GST control) in assay [8]; 1.16 fold enrichment (6-mer frequency, TF over GST control) in [9]; 1.41 fold enrichment (6-mer frequency, TF over GST control) in assay [10]; 1.37 fold enrichment (6-mer frequency, TF over GST control) in [11]; 1.47 fold enrichment (6-mer frequency, TF over GST control) in assay [12]. The binding signal was 1.41 fold enrichment (6-mer frequency, TF over GST control) in assay [13]; 1.22 fold enrichment (6-mer frequency, TF over GST control) in [14]; 1.37 fold enrichment (6-mer frequency, TF over GST control) in assay [15]; 1.32 fold enrichment (6-mer frequency, TF over GST control) in assay [16]; 1.3 fold enrichment (6-mer frequency, TF over GST control) in [17]; 1.35 fold enrichment (6-mer frequency, TF over GST control) in [18].
